Screening data from PubChem BioAssay.
IL2 activator = IL-2 activation; AID 652025; IL-2 activation reporter assay, cell-based qHTS; stimulated with anti-CD3/CD4/CD28 beads; in transgenic mouse T cells; activation, % (series mostly up to about 46 µM); actives 0.065% (n = 360,000); in the data active = activation above about 50%; inconclusive = mostly about 30% to 49%; note: 0% is about no effect
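First, unstimulated transgenic mouse T cells were exposed to compound for 60 min. Next, anti-CD3/anti-CD4-coated beads with anti-CD28 were added. Finally, after 18 h at 37 degrees C, EGFP and DsRed were imaged.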
ELG1 DNA repair = ELG1-dependent DNA repair inhibition. HEK293T ELG1-luciferase reporter, luminescence, 16 h; DNA damage induced by 5-fluorouridine. actives 2.3% (n = 330,000). Potency, µM (highest dose often 46.1 µM), for the others: at the top dose activity change, negative = inhibition, actives largely listed as inhibitors; note: potency is the fitted concentration of half-maximal effect; % is set by controls: 0 for no effect and ±100 for the full control effect; nearly all actives have a fitted effect of over 55% in size
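HEK293T cells expressing luciferase-tagged ELG1 (2,000/well) received 5-Fluorouridine plus compound or DMSO for 16 hr at 37 °C. Luciferase was read by ONE-Glo luminescence after 30 min at room temperature.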
BRCA1 expr up = BRCA1 expression activation; MCF7-BRCA1-FFLuc reporter, luminescence, 48 h; response scale: scaled: vehicle 0%, 10 µM genistein 100%; Potency, µM (titrated, usually from 46.1 µM), inactives show at the top dose activation, most hits filed as activators; actives 1.1% (n = 380,000); note: potency is the fitted concentration of half-maximal effect; nearly all actives have a fitted effect of over 80% in size
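Using MCF7 cells harboring a BRCA1 firefly luciferase reporter, plated 2 h before compound pinning, the screen measured luminescence after 48 h incubation. Responses were normalized to DMSO and 10 microM genistein, then fitted for concentration-effect.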
Nrf2 ARE act = activators of Nrf2 (ARE) signaling. AREc32 ARE-luciferase reporter (MCF7-derived line), luminescence, 24 h. Potency, µM (doses to about 46.1 µM), without a hit: at the highest dose activation, actives largely listed as activators. actives 0.31% (n = 410,000); note: potency is the fitted concentration of half-maximal effect; % of control where 0% means no effect; nearly all actives have a fitted effect of over 65% in size
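Luciferase luminescence (Steady-Glo, 30 min at room temperature) served as the read-out of ARE activation in AREc32 cells treated with compounds for 24 hr at 37 deg C.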
* marks the source's active call; other numbers are inactive results; u = inconclusive; x = no result given; [ ] = another dose, or the depositor's remark. The list is not random: actives were taken first. Their share in the collection is about 3.1%. Unless noted, calls come from the whole dose curve; as a rule, active = well fitted curve in the direction sought with a large enough effect; inconclusive = small, poorly fitted or top-dose-only effect, or another doubt; inactive = no such curve, though single readings can be large; an effect the other way counts as inactive or inconclusive.

SMILES	IL2 activator	ELG1 DNA repair	BRCA1 expr up	Nrf2 ARE act
O=C(CSc1nc2ncccc2o1)Nc1ccc(Cl)cc1F	x	x	x	10%
Cc1noc(C)c1C(=O)Nc1nc(-c2cccs2)cs1	-1	u	65%	16µM*
O=C(Nc1ccc(NC(=S)NC(=O)c2cccs2)cc1)c1ccccc1	-2	u	35%	0%
COC(=O)c1c(-c2cccnc2)csc1NC(=O)c1ccc2c(c1)OCO2	0	u	2.2µM*	5%
c1ccc(COc2ccc(CN3CCN(c4ccccn4)CC3)cc2)cc1	0	u	2µM*	0%
CN(C)c1ccc(Nc2ccc([N+](=O)[O-])cn2)cc1	-5	u	3.2µM*	0%
NC(=O)c1ccc(N2CCN(c3ccccc3F)CC2)c([N+](=O)[O-])c1	-1	u	-1%	-1%
O=c1c(-c2ccco2)[n+]([O-])c2ccccc2n1OCc1ccccc1F	1	-19%	-56%	u
COCCNc1nnnc2c1sc1nc(N3CCOCC3)c3c(c12)CC(C)(C)OC3	-1	4.1µM*	-17%	0%
O=[N+]([O-])c1ccc2oc(-c3ccccc3)nc2c1	0	u	3.2µM*	u
CCn1c(CCNC(=O)c2cccs2)nnc1SCC(=O)Nc1nc(-c2ccccc2)cs1	0	23µM*	21%	5%
C/C(=C1/C=Nc2ccccc21)c1ccc(N(C)C)cc1	x	x	-39%	x
COc1cc(C2C(C#N)=C(N)Oc3c2ccc2ccccc32)ccc1OCC(=O)Nc1cccc(C)c1 (configuration not stated)	-1	9.2µM*	-64%	3%
O=C(c1cc2cc(Br)ccc2o1)N1CCCCC1	-3	u	4.5µM*	2%
CCN(CC)S(=O)(=O)c1ccc(C)c(NC(=O)/C=C/c2cccs2)c1	0	16µM*	-24%	0%
Cc1ccc(NC(=O)C(Cc2ccccc2)N2C(=O)C3C4CCC(C4)C3C2=O)cc1Cl (configuration not stated)	-2	18µM*	-64%	0%
COC(=O)c1sc(N)c(C(=O)OC)c1COC(=O)C1CC(=O)N(Cc2ccco2)C1 (configuration not stated)	-2	8.2µM*	0%	8%
CCC(C)Cn1c(C)nc2ccccc21 (configuration not stated)	0	9.2µM*	-15%	0%
CC(C)(C)OC(=O)NCc1ccc(CNC(=O)c2nc[nH]c2C(=O)N2CCN(C(=O)OC(C)(C)C)CC2)cc1	0	12µM*	-28%	0%
Oc1c(Br)cc(/C=N/Nc2nncc3ccccc23)cc1Br	0	u	8.9µM*	4%
O=C(CCc1ccccc1)NCCSc1ccccc1	-1	u	5.6µM*	2%
O=C(CSc1nnc(-c2cccnc2)s1)Nc1ccnc2ccccc12	-1	12µM*	47%	3%
COc1ccc(/C=C\c2onc(C)c2S(=O)(=O)N2CCC(C(=O)Nc3ccc(Cl)cc3)CC2)cc1	x	x	x	-1%
COc1cccc(CN2CCN(CC(=O)Nc3ccccc3Cl)CC2)c1	-2	13µM*	-32%	1%
Cn1c(SCC(=O)N2CCN(c3ccccc3)CC2)nnc1-c1cc2ccccc2o1	1	13µM*	-68%	-1%
SMILES	IL2 activator	ELG1 DNA repair	BRCA1 expr up	Nrf2 ARE act
Cc1ccc(N2CCN(C(=O)c3c(C)oc4nc(C)nc(N5CCCC5)c34)CC2)c(C)c1	x	x	x	0%
Nc1c(Cl)ncnc1NCCc1ccc(O)cc1	-3	10µM*	3%	0%
COc1cc(N(C)C)c(OC)cc1/C=C1\C=Cc2ccccc21	x	x	58%	x
CCc1ccccc1N(C)C(=O)Cn1cnc2sc(C)c(S(=O)(=O)N3CCN(c4ncccn4)CC3)c2c1=O	x	x	2%	0%
CCCN(CCC)c1nn2c(=O)c(C(=O)NCc3cc(Br)ccc3OC)cnc2s1	x	x	x	-1%
CCCCC(=O)Nc1cccc(NC(=O)c2cccc(Br)c2)c1	0	7.3µM*	12%	-1%
COc1ccccc1NC(=O)CN1CCC(n2nnc3cc(F)ccc32)CC1	-3	21µM*	-16%	0%
COC(=O)c1[nH]c2ccccc2c1NC(=O)CN1CCCCCC1	2	u	-38%	0%
O=C(CCl)NC(=O)NC12CC3CC(CC(C3)C1)C2	-1	16µM*	-56%	1%[9.22 µM]
CCCCCn1c(CN(C)Cc2ccccc2)nc2c1c(=O)n(C)c(=O)n2C	-4	18µM*	-54%	0%
O=C(Nc1ccc2c(c1)C(=O)N(CC1CCCO1)C2=O)c1ccc(Cl)c(Cl)c1 (configuration not stated)	-3	9.2µM*	2%	0%
Cc1cccc(NC(=O)c2sc3nc4n(c(=O)c3c2C)N=C(c2ccc(F)cc2)CS4)c1C	x	x	x	0%
Cc1cccc(CNC(=O)c2cccc(NC(=O)N3CCSc4ncccc43)c2)c1	x	x	x	0%
COc1cc(NC(=O)CCn2nc(C)c(S(=O)(=O)N3CCCCC3)c2C)cc(OC)c1OC	x	x	x	0%
CCOC(=O)c1nc2sc3c(c2c(=O)[nH]1)CCC(C)C3 (configuration not stated)	-1	9%	-4%	-1%
O=C(CSc1nc2ccc(NC(=O)C3CCCCC3)cc2s1)NCC1CCCO1 (configuration not stated)	0	13µM*	1%	7%
CCOc1cc(CNC(=O)CCCn2c(=O)c3cccn3c3cccnc32)cc(OCC)c1OCC	0	16µM*	-21%	0%
COc1cc(OC)cc(C2=Cc3ccccc3C(CC(=O)c3ccco3)N2c2ccc(-c3cncnc3)cc2)c1 (configuration not stated)	3	x	-14%	0%
Cc1cccc(C)c1NC(=O)C(c1ccccc1)N1CCC(c2ccccc2)CC1 (configuration not stated)	-1	x	x	x
Cc1ccc(-c2cc(C(=O)N3CCCCCC3)no2)cc1	-2	u	u	0%
COC(=O)c1cc(Cl)c(NC(=O)c2ccc(C(C)(C)C)cc2)cc1OC	-2	u	3.5µM*	2%
c1ccc2sc(Sc3ncnc4sccc34)nc2c1	-2	-3%	-53%	8.9µM*
O=C(NCCc1nc2ccccc2n1CCCOc1ccccc1)C1CCCCC1	x	x	0%	x
CC(C)(C)n1ncc2c(=O)n(CC(=O)c3ccccc3)cnc21	1	u	13µM*	3%
O=C1NC2c3c(I)sc(I)c3C(=O)C2O1 (configuration not stated)	-1	x	-35%	11µM*
SMILES	IL2 activator	ELG1 DNA repair	BRCA1 expr up	Nrf2 ARE act
COc1ccc(Cn2c(=O)n(Cc3ccco3)c(=N)c3c4c(sc32)COC(C)(C)C4)cc1	1	7.3µM*	-39%	5%
O=C(CCC1N=C2c3ccccc3N=C(SCc3ccccc3F)N2C1=O)NC1CCCCC1 (configuration not stated)	x	x	x	26%
Cc1ccc2cc(CN(CC3CCCO3)S(=O)(=O)c3c(C)ccc4nsnc34)c(=O)[nH]c2c1 (configuration not stated)	0	-9%	2%	0%
Cc1[nH]c2c(ccc3cccnc32)c1C	-2	15µM*	55%	3%
COc1ccc(CNc2nc3ccccc3n2C)c(O)c1	0	u	1.6µM*	0%
COc1ccc(CCNC(=O)c2cccc(-n3cnc4cccnc43)c2C)cc1OC	x	x	x	2%
CCOC(=O)c1c(-c2ccc(C)o2)csc1NC(=S)NC(=O)c1cccs1	0	16µM*	-64%	9%
CC(C)(C)c1ccc(C(=O)N2CCC2(C)C(=O)NCc2ccc3c(c2)OCO3)cc1 (configuration not stated)	0	x	0%	0%
Cc1ccc(-c2nn(-c3ccc(F)cc3F)c3c2cnc2c(F)cccc23)cc1	x	x	x	4%
